Reference: the supplement of paper PMC3334620
The full ranking holds about 33,000 sequences; the median of “E-score (-0.5 to 0.5)” is about -0.015, and the highest 2% start at about 0.3. This is one part of a sample in which the highest values are shown more often than they occur.

Target: T1, Abf1 (UniProt P14164)
T1 sequence: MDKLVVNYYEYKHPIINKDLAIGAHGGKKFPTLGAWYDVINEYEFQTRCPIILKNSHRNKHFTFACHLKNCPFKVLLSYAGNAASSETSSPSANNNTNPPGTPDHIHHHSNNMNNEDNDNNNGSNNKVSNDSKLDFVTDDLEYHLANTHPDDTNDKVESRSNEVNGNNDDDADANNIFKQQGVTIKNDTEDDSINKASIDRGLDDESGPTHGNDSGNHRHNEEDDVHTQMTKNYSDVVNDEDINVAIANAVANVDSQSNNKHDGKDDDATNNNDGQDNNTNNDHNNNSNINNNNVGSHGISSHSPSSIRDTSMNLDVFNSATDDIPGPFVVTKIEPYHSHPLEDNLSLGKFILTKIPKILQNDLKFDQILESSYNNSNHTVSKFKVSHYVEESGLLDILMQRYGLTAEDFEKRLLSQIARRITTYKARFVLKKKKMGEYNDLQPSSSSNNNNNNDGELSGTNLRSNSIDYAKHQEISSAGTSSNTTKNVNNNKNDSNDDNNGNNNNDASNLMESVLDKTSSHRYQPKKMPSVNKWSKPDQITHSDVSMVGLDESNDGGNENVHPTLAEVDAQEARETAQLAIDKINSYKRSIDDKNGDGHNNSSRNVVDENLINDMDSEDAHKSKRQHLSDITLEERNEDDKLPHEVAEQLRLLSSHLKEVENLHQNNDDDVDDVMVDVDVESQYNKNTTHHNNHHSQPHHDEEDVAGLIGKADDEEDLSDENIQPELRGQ
Assay: PBM E-score (8-mer binding enrichment) (E-score (-0.5 to 0.5)); higher = stronger / more preferred TF binding
Settings: protein concentration: 200 nM; construct: GST-full length
Procedure, shortened: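 GST-tagged yeast TFs (full-length or DNA-binding domain) were made by PURExpress in vitro transcription/translation and applied at about 100-200 nM to universal all-10-mer Agilent arrays. The arrays were made double-stranded by primer extension, on fresh or once-stripped slides. Bound protein was detected with fluorescent anti-GST, and scans were normalised with masliner. Each ungapped eight-base word, pooled with its reverse complement, received an E-score (modified Wilcoxon-Mann-Whitney statistic) from the Universal PBM Analysis Suite.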

Sequence	PBM E-score
AGGTGACA	0.362
ACTTTCAA	0.159
CGGCGTCA	-0.103
CTGATAAC	0.167
GGACGTAC	-0.0265
AAACTTCT	0.211
ATATCACC	0.438
ATCTACGG	0.344
GCGTCCTA	-0.0099
CATGGAGG	-0.286
GTACGTAA	0.343
AAACCGCG	-0.0683
ACGGGTGG	0.0777
CTCACGTA	-0.0341
ACATCCTA	0.0617
AAACGATA	0.376
ATAAATTA	0.362
AAATCGTA	0.267
GCGCACGA	0.0514
ATGTTAAT	-0.0223
AACCAGAA	0.0884
CGGGCGGA	-0.157
TATTGACA	-0.0437
ATATCGTA	0.203
ACATCACG	0.231

Sequence	PBM E-score
CAACGATC	0.103
AACGTATA	0.1
TACGACCA	0.242
AAAGGGTA	-0.0845
AAATGATT	0.275
CGTGTCAG	0.27
GACCAAAA	0.183
AATATCGA	0.0788
CCACTACA	-0.0773
ATCATTTG	0.276
ATACTTTA	0.094
ATCGTTTA	0.321
TCTCCAAA	-0.0776
ATATATCA	0.311
GATATAAA	0.22
ACAGATTG	-0.0933
GAGATCTA	-0.121
GCCAGGCA	-0.186
CGTATTTC	0.316
CTGGTTGC	-0.0319
ACGAATGC	0.185
GACGACGC	0.3
AGTGATGC	0.319
GCGTGCAA	0.0992
CTGTCACC	0.174

Sequence	PBM E-score
GGCCCGTA	0.0104
AATTATCA	0.34
CTTCTATC	0.0251
ACTTCGCA	0.0373
GGGATACA	-0.0572
TGTGATAA	0.297
CTCTCGTC	0.011
ACCCACGA	0.287
CCGTACAC	0.3
CTCGTCAA	0.0916
CGATATAA	0.203
AAGATCAC	0.325
GATTATCA	0.302
CGGAAAGA	-0.131
CGTACACG	0.245
ATGATGCA	0.309
AAACCGAC	-0.0139
CGACATCC	0.121
GCATCTCC	-0.255
CGTCATAG	0.143
ACTTCGTG	0.0796
ATACCGGC	0.0536
ACATATCA	0.341
ACTGAAAT	-0.0641
GGGTCATA	-0.0763

Sequence	PBM E-score
CGTACACA	0.318
ACAGACGA	0.236
ACGACCAA	0.182
CAACCGAG	-0.0944
CACGTCTA	0.166
GCTGAGGA	-0.131
AAATCACC	0.336
CCGTACAG	0.21
CGCATTTC	-0.0669
CTGACATC	-0.0102
CATGTCAC	0.383
TCCCGAAA	0.0516
AAATATGA	0.0696
AACGATCC	-0.00029
ATGATAAT	0.377
ACGTACTA	0.188
AGTGACAG	0.292
CTCCCCAC	-0.0818
GCGATACA	0.139
AGTACGGC	0.224
CCTCACTA	0.159
GTGATTTA	0.317
CCGTGAAG	0.136
GGATGAGA	-0.0398
CTGATGAA	0.0318

Sequence	PBM E-score
ACTCCTAC	0.0623
CTATCAAA	0.121
TCTCGAGA	0.302
ACAGCTAA	-0.159
GAGAATAA	0.034
CCCACAAC	-0.0362
CGTGGTTC	0.0193
CGACAAAA	0.241
ATAAATAA	0.246
CATGATCC	0.00859
GAACAGTC	-0.0496
AATGTCAA	-0.00569
AGGTTACT	0.024
TCGTGAAA	0.205
CGATATGA	0.161
ATAATTAT	0.303
CGTCTTTA	0.301
GAGAGGCA	-0.176
CGTGTGGC	0.0664
ATTGACGA	0.377
AATGCTCC	-0.223
GATCGTAC	0.151
TGTACTAA	0.0702
ACTCCCAT	-0.029
CGAAGCCG	-0.0718

Sequence	PBM E-score
CGTCGTTC	0.313
CGAGTGAC	0.358
ATCGTATA	0.326
AAGGCTTA	-0.214
GATCCAAA	0.111
ACACGTCA	0.151
CAGCAGAG	-0.263
CTACGTGC	-0.0934
ATCACGTA	0.218
ACCGTGCG	0.315
GTAGATAC	0.0486
AATCGTCA	0.334
GTTAGTGA	0.17
TAATATAA	0.196
ACTCGTCT	0.0807
AACGAAAA	0.103
CATAGAAA	0.105
GATAGGAC	-0.123
GATATAAC	0.307
AGATGACC	0.132
CCGATCCG	-0.0938
AATTTCGT	0.36
TCGCACAA	0.167
GAATTGGA	-0.016
GGTCGCAA	-0.0813

Sequence	PBM E-score
AAGTCACT	0.304
AAGACCGG	-0.0657
TCTACCAA	-0.0268
CACGATCC	0.0482
AACGGAAT	0.15
AGGACAAT	0.125
ATACGGAT	0.297
TGACCGAA	0.0507
CTGATCTA	-0.106
AGTGACGG	0.1
ATCGACTA	0.029
ACGATAAA	0.352
CGTGATAC	0.23
AAGCACCC	-0.201
ATATTAAA	0.33
ACAAAGTC	0.0656
CTAAGTGC	-0.0207
ATTGATGC	0.0481
AAAATCAG	0.193
CGTGACAG	0.319
AGGTCACC	0.282
CATTATCG	0.0198
ATCACGCC	0.253
CGCTGCCG	-0.0244
TGTCGTAA	0.103

Sequence	PBM E-score
GGTCGTAA	0.104
CTGCCCTA	-0.132
ATTGATAA	0.27
GAATGAGA	0.0436
GACTTCTC	0.167
CCGTGTCA	0.268
ATCCACAC	-0.103
ACCCCTAC	-0.271
AAAATCAC	0.352
GTTGACAA	0.16
AAAGTGAG	0.2
CTAACCTC	-0.0908
ATGATCAT	0.387
ATGATAAC	0.339
CGACGAAC	0.168
GGTATGAC	-0.0891
ACAACGCC	0.13
ATACGACA	0.296
ACGAAGGA	0.0584
TCGATTAA	0.0311
CCGTACGG	0.29
CCACGACA	0.0558
CACGAAGA	0.316
ACCCGTAG	-0.248
CAATGAAC	-0.0206

Sequence	PBM E-score
CCGTATGC	0.0398
CAAAATCA	0.173
AGACTTTG	0.0104
CTATGATA	0.143
ATGATATG	0.367
AAGTGTTC	-0.0135
CCGTCATA	0.37
AATACTAA	0.0807
GCCCCTTA	-0.138
AGTGATCA	0.416
ATTGACAA	0.0759
GATGATGC	0.152
GATCCTAA	0.0497
CAGCGATG	-0.0769
GCAAACGC	0.00943
GGTCTTTA	0.0661
CTCGTGAC	0.344
CATCCGGG	-0.161
CATCATGA	0.298
AAAAACGT	0.0618
